Rango dissoc inh – qHTS Assay for Inhibitors of RanGTP induced Rango (Ran-regulated importin-beta cargo) - Importin beta complex dissociation. Snurportin-1 (Homo sapiens) + GTP-binding nuclear protein Ran (Homo sapiens) + Importin …. 0.071% of 340,000 active. AID 540253, 2011. Potency, µM (titrated, usually from 46.1 µM), inactives show at the top dose activity change, negative = inhibition. Biochemical FRET Rango-importin beta, RanGTP-induced dissociation; calls by dose curve; also: % of control where 0% means no effect; nearly all actives have a fitted effect of over 45% in size
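Compounds preincubate 5 min with complex of recombinant Rango and importin beta in PBS with 1 mM DTT. Ran (0.6 uM) loaded with 2 mM GTP plus 0.2 uM RCC1 starts dissociation; FRET is recorded 45 min later.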
Nrf2 block – Nrf2 qHTS screen for inhibitors; A549 ARE-Fluc reporter, luciferase luminescence, 18-24 h; Potency, µM (series often up to 46 µM), without a hit: at the highest dose activity change, negative = inhibition, hits mostly inhibitors; 2.1% of 360,000 active; AID 504444, 2011; also: % is scaled to controls: 0 for no effect and ±100 for the full control effect; nearly all actives have a fitted effect of over 60% in size
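Nrf2 function is reported as luminescence of an ARE-controlled luciferase in A549 cells. Compounds were tested at several concentrations, and a CellTiter-Fluor read on the same wells flagged cytotoxicity.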
Nrf2 activator – qHTS of Nrf2 Activators; 0.31% of 410,000 active; Potency, µM (highest dose often 46.1 µM), inactives show at the highest dose activation, hits mostly activators; AID 624171, 2012; AREc32 ARE-luciferase reporter (MCF7-derived line), luminescence, 24 h; also: % of control where 0% means no effect; nearly all actives have a fitted effect of over 65% in size
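Luminescent ARE reporter assay in AREc32_Fluc cells: overnight plating at 37 deg C, 24 hr compound incubation, Steady-Glo added, 30 min RT before reading.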
A549 viability – Nrf2 qHTS screen for inhibitors: counterscreen for cytotoxicity; 0.16% of 390,000 active; Potency, µM (highest dose often 46 µM), inactives show at the top dose activity change, negative = cytotoxicity, usual class: inhibitors; AID 504648, 2011; A549 ARE-Fluc cells, CellTiter-Fluor viability, 18-24 h; also: % is scaled to controls: 0 for no effect and ±100 for the full control effect
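A549 ARE_Fluc cells in 5% FBS OPTI-MEM were exposed to compounds in concentration-response for 18-24 h at 37 deg C. Viability was read by CellTiter-Fluor fluorescence (Ex 405/Em 525) after 30 min, before the luciferase read.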
Rango complex inh – qHTS Assay for Inhibitors of Rango (Ran-regulated importin-beta cargo) - Importin beta complex formation. Importin subunit beta-1 (Homo sapiens), Q14974. 0.031% of 340,000 active. Potency, µM (top dose mostly 92.2 µM), without a hit: at the highest dose inhibition of complex formation. Rango CFP/YFP FRET sensor + importin beta, 45 min; calls by dose curve;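 also: 0% = DMSO wells and 100% = buffer wells lacking importin beta; nearly all actives have a fitted effect of over 15% in size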
Target sequence (Q14974 whole entry, looked up): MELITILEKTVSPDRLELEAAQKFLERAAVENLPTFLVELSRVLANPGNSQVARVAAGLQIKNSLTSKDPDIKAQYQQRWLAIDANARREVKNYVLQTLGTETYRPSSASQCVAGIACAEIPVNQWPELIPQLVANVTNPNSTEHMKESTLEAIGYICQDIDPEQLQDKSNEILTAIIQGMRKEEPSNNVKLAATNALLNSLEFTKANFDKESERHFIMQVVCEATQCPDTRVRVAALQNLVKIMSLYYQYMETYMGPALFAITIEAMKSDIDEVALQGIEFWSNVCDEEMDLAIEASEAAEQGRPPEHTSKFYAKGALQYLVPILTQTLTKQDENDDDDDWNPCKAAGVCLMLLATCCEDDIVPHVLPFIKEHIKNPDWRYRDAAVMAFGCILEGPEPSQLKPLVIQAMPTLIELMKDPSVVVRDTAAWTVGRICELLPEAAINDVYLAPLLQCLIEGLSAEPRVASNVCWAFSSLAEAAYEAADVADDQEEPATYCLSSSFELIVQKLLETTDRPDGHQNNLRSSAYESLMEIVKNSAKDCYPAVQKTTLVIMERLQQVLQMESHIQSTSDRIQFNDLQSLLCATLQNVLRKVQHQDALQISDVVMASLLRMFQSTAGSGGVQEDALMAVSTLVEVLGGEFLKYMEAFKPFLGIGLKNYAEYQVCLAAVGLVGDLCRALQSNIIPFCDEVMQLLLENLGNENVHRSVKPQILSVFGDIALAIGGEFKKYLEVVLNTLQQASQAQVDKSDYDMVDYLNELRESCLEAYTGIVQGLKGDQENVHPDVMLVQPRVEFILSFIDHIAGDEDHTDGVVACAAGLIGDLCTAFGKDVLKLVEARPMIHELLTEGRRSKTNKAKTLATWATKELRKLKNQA
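FRET biosensor Rango (snurportin 1 IBB between N-terminal EYFP and C-terminal Cerulean), 50 nM in PBS/1 mM DTT/0.02% Tween-20/0.1% BSA, preincubated 5 min RT with compound; 0.125 microM importin beta added, 45 min RT, CFP/YFP FRET ratio read.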
Active calls of the source: *; u = inconclusive; x = no result given; [ ] = dose if it differs, or a comment. Hits are enriched below; roughly 2.3% of the tested compounds scored in any of these assays. Unless noted, calls follow the shape of the dose curve; as a rule, active = well fitted curve in the direction sought with a large enough effect; inconclusive = small, poorly fitted or top-dose-only effect, or another doubt; inactive = no such curve, though single readings can be large; an effect the other way counts as inactive or inconclusive. Potency is read from the fitted curve at half-maximal effect.

SMILES	Rango dissoc inh	Nrf2 block	Nrf2 activator	A549 viability	Rango complex inh
Cc1cc(C)c(C(=O)NC2CCCc3c2cnn3-c2cccc(C)c2C)o1 (centres undefined)	1.6%	u	0.3%	-12.7%	-0.6%
Cc1cc(NC(=O)Cn2nc(-c3ccccc3F)ccc2=O)ccc1-n1cnnn1	3.6%	x	-0.2%	5.4%	-3.2%
O=C(Nc1nccs1)c1ccc(S(=O)(=O)NCC2CCCCC2)cc1	8.3%	13µM*	0.1%	-16.6%	0.7%
Cc1ccc2nc(-c3ccc(C)o3)c(Nc3ccc(Cl)cc3)n2c1	x	4.1%	x	-2.5%	x
Nc1ccccc1C=C1Cc2ccccc2C1=O	u	u	2.82µM*	1.6%	u
CC(OC(=O)c1ccccc1Nc1ccc(SC(F)F)cc1)C(N)=O (centres undefined)	12.6%	25.9µM*	2.8%	-3.5%	1.9%
CCN(CC)S(=O)(=O)c1cc(NC(=O)C(C)OC(=O)c2[nH]c(C)c(C(C)=O)c2C)ccc1C (centres undefined)	0.2%	11.6µM*	6.4%	-18.4%	0.7%
Cc1ccc(NC(=O)C2CSC3(C)CCC(=O)N23)cc1S(=O)(=O)N1CCCCCC1 (centres undefined)	3.4%	16.4µM*	2.6%	2.2%	-0.3%
COc1ccc(NC(=O)Cn2nnc(-c3ccccc3NC(=O)c3cccs3)n2)cc1	4.4%	18.4µM*	-0.7%	-14.2%	-4.2%
Cc1cc(-c2ccc(C)c(S(=O)(=O)N3CCN(c4ccc(F)cc4)CC3)c2)on1	3.4%	8.2µM*	-0.3%	-5.9%	-0.8%
COCCNc1nc2c(c(=O)n(C)c(=O)n2C)n1Cc1cccc(C(F)(F)F)c1	-1.9%	16.4µM*	0.5%	-19.9%	6.2%
COc1ccc(C)cc1NC(=O)c1cccc(-c2ccc(OC(C)=O)cc2)c1	3.9%	16.4µM*	3.7%	-23.9%	0.0%
COc1ccc(/C=N/Nc2nc(C)cc(-c3ccccc3)n2)cc1OC	20.4%	23.1µM*	0.0%	-6.5%	-1.4%
COc1ccc(N2C(=O)C3NN=C(C(=O)OCc4ccccc4)C3C2=O)cc1 (centres undefined)	-0.2%	-1.2%	0.2%	-1.6%	7.6%
Cc1c(CCC(=O)O)c(=O)oc2cc(OCc3ccccc3Br)ccc12	-6.7%	20.6µM*	-1.8%	-5.8%	1.5%
COc1ccc(N2CCN(C(=O)CSc3nnc4n3C(C)(C)Cc3ccccc3-4)CC2)cc1	6.4%	u	-0.2%	-7.0%	-6.6%
COc1ccc(NS(=O)(=O)c2cccc(NC(=O)C3=NN(c4ccccc4)C(=O)CC3)c2)cc1	14.8%	-19.4%	4.3%	-7.6%	0.5%
Cc1cccc(N2CCN(C(=O)C3CCN(S(=O)(=O)N4CCOCC4)CC3)CC2)c1C	-22.7%	20.6µM*	4.2%	1.6%	-1.4%
COc1ccc(CCNC(=O)Cn2cc(S(=O)(=O)Cc3ccccc3Cl)c3ccccc32)cc1OC	x	-28.5%	6.3%	-3.0%	x
COc1ccc(OC)c(NS(=O)(=O)c2ccc(NC(=O)C3COc4ccccc4O3)cc2)c1 (centres undefined)	-6.6%	16.4µM*	0.2%	-20.1%	0.3%
O=C(Nc1nc(-c2cccc([N+](=O)[O-])c2)cs1)C(c1ccccc1)c1ccccc1	-0.4%	14.6µM*	1.4%	u	4.9%
O=C(NC1CCCc2c1cnn2-c1cc(F)cc(F)c1)c1ccncc1 (centres undefined)	-7.1%	-4.8%	-1.0%	8.1%	-0.3%
O=C(Nc1nccs1)c1ccc(S(=O)(=O)NCc2cccs2)cc1	-17.9%	-28.6%	3.4%	-0.1%	-3.4%
O=C(Oc1ccccc1N1C(=O)C2CCCCC2C1=O)c1ccccc1F (centres undefined)	-17.7%	-1.2%	5.4%	-6.9%	-3.4%
Clc1ccc2nc(-c3ccco3)c(Cc3ccccc3)n2c1	x	x	10µM*	x	x
SMILES	Rango dissoc inh	Nrf2 block	Nrf2 activator	A549 viability	Rango complex inh
CCOC(=O)/C(C#N)=C/Nc1ccccc1OC(F)(F)F	-9.7%	0.4%	2.9%	-1.2%	2.6%
CC(=O)c1ccc(S(=O)(=O)N2CCN(C(=O)c3ccc(N)c([N+](=O)[O-])c3)CC2)cc1	4.8%	-1.9%	-0.4%	-4.2%	-3.1%
CC(OC(=O)c1ccccc1Br)C(=O)Nc1nc(-c2cccc([N+](=O)[O-])c2)cs1 (centres undefined)	3.3%	4.1%	3.2%	-2.3%	0.0%
C=CCN1C(=O)S/C(=C/c2ccc(Sc3nc4ccccc4[nH]3)o2)C1=O	16.5%	u	0.1%	-2.8%	u
COc1ccc(O)c(-c2nc3ccccc3c(=O)n2Cc2ccccc2)c1	x	15.3%	x	-7.7%	x
CCOC(=O)Cc1csc(N/N=C/c2cccc([N+](=O)[O-])c2)n1	0.8%	-11.7%	0.2%	-1.1%	5.8%
CC(=O)Oc1ccc2c(c1)OC(c1ccccc1)CC21CC(C)(C)NC(=S)N1 (centres undefined)	-4.3%	-22.5%	-0.4%	0.8%	1.1%
O=C(CC1S/C(=N/N=C2CCCCCC2)NC1=O)Nc1ccc(Br)cc1F (centres undefined)	5.9%	-1.5%	3.2%	-0.3%	u
CCOC(=O)c1c(C)c(-c2ccccc2)n(CC(=O)NCCc2ccc(C)cc2)c1C	x	6.3%	0.6%	0.0%	x
CCOC(=O)N1CCN(C(=O)c2ccc(NS(=O)(=O)c3ccc(C)cc3)cc2)CC1	-23.6%	u	-0.4%	-6.7%	-0.7%
Cc1cccc(-c2n[nH]c(=S)n2/N=C/C=C/c2ccco2)c1	1.5%	-5.8%	2.51µM*	-3.1%	-4.9%
CC(O)CNc1nc2c(c(=O)n(C)c(=O)n2C)n1C/C=C/c1ccccc1 (centres undefined)	0.2%	23.1µM*	0.4%	-6.0%	2.3%
CCOc1ccc(OCC(=O)NCCS(=O)(=O)N2CCN(c3ccccc3F)CC2)cc1	x	x	0.5%	-0.5%	x
O=C1C(=Cc2ccco2)CCCC1=Cc1ccco1	-26.2%	3.5%	3.16µM*	0.5%	u
Cc1cccc(NC(=O)CN2C(=O)S/C(=C\c3cc(C)n(C)c3C)C2=O)c1	23.1µM*	u	-0.6%	-17.7%	u
O=C(O)c1cccc(-n2cccc2/C=C2/NC(=O)N(c3ccc(Cl)cc3)C2=O)c1	16.4µM*	u	-0.2%	-11.2%	u
O=C(CC1C=Cc2ccccc2N1C(=O)c1ccccc1)c1ccccc1 (centres undefined)	-9.8%	u	-0.3%	-9.8%	2.1%
CCc1cc2c(-c3ccccc3)cc(=O)oc2cc1OC(C)C(C)=O (centres undefined)	-6.0%	6.51µM*	6.0%	0.4%	-0.3%
COc1ccc(C2N(Cc3ccccc3)C(=O)c3ccccc3N2C)cc1COc1ccc(NC(C)=O)cc1 (centres undefined)	x	u	x	-10.0%	x
Cc1ccc(-c2nn3c(-c4ccc(C)cc4)nnc3c3ccccc23)cc1	x	2.1%	3.4%	-1.1%	x
